{"source": "PubChem BioAssay AID729", "about": "(The Scripps Research Institute Molecular Screening Center, 2007)", "note": "Out of some 97,000 compounds screened, about 450 (0.46%) were called active. No stated cut-off is given here; in the data, active means activation above about 16%; inactive means the rest. The full list was thinned out, with actives kept by preference.", "data": [{"molecular_target": "Sphingosine 1-phosphate receptor 2 (Homo sapiens) (UniProt O95136)", "sequence (O95136 whole entry, looked up)": "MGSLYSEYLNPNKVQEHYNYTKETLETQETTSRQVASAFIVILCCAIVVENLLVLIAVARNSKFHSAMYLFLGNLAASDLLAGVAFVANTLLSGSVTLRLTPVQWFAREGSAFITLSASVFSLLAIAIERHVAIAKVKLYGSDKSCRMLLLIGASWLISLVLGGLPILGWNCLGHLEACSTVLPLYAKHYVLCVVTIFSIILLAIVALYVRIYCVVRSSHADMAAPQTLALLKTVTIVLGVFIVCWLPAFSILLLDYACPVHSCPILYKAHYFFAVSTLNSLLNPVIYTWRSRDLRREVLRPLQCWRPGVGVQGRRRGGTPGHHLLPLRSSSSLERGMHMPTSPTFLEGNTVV", "assay": "activation of human S1P2 receptor – cell-based, primary screen (AID 729);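 further: 0% = vehicle low control and 100% = maximal reference agonist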", "conditions": "S1P2-expressing cell line, agonist reporter read-out; at 4.5 µM; hits give high values", "values": [{"smiles": "CC(C)C(C)NC(=O)COc1ncnc2ccccc12", "note": "(centres undefined)", "activation": "-3.57% (inactive)"}, {"smiles": "Cc1nnc(SCCCn2c(N3CCCCC3)nc3c2c(=O)[nH]c(=O)n3C)s1", "activation": "-7% (inactive)"}, {"smiles": "CONC(=O)c1cc(OCC(F)(F)F)ccc1OCC(F)(F)F", "activation": "-3.47% (inactive)"}, {"smiles": "Cc1nc(Cl)c2oc3ccccc3c2n1", "activation": "1.01% (inactive)"}, {"smiles": "CCN(CC)c1nc(-c2ccccc2)cc(C(F)(F)F)c1C#N", "activation": "23.9% (active)"}, {"smiles": "Cc1nc2ccc(C(=O)N3CCN(c4ccccc4)CC3)cc2s1", "activation": "-0.32% (inactive)"}, {"smiles": "CCOC(=O)c1cnc(SCC(=O)Nc2ccccc2C(=O)OC)nc1N", "activation": "1.96% (inactive)"}, {"smiles": "CCOC(=O)c1cc(C#N)c(N2CCCCC2)nc1-c1ccccc1", "activation": "-3.1% (inactive)"}, {"smiles": "COc1ccc(NC(=O)COC(=O)Cn2c(C)nc3ccccc32)cc1OC", "activation": "-6.15% (inactive)"}, {"smiles": "O=C(COc1ccc2c(C(F)(F)F)cc(=O)oc2c1)Nc1ccc2c(c1)OCCO2", "activation": "-0.82% (inactive)"}, {"smiles": "O=C(Cc1ccc2c(c1)CCCC2)Nc1ccccc1Cl", "activation": "-3.38% (inactive)"}, {"smiles": "CN(C)c1ccc(/C=C2\\NC(=S)N(Cc3ccccc3)C2=O)cc1", "activation": "-4.43% (inactive)"}, {"smiles": "C=CCn1c(N)c(C(=O)OCC(C)C)c2nc3ccccc3nc21", "activation": "-4.83% (inactive)"}, {"smiles": "O=C(NC1CCCCC1)c1cc([N+](=O)[O-])ccc1N1CCOCC1", "activation": "-3.96% (inactive)"}, {"smiles": "FC(F)(F)c1cccc(-c2cc3ccccc3nc2N2CCCC2)c1", "activation": "-10.1% (inactive)"}, {"smiles": "Cc1cc(C(=O)OCC(=O)Nc2ccc(F)c(F)c2)c(C)o1", "activation": "-1.12% (inactive)"}, {"smiles": "CC1(C)CC(=O)C(C=NCCC2=CCCCC2)=C(O)C1", "activation": "-6.14% (inactive)"}, {"smiles": "O=C1/C(=C/c2cccs2)CCc2ccccc21", "activation": "-5.98% (inactive)"}, {"smiles": "CN(C)c1ccnc2sc3c(=O)n(-c4ccc(Cl)cc4)cnc3c12", "activation": "-3.21% (inactive)"}, {"smiles": "CCOc1cc(C2C(C(=O)OC)=CN(C3CCCC3)C=C2C(=O)OC)cc(Br)c1O", "activation": "7.13% (inactive)"}, {"smiles": "CN(C)S(=O)(=O)c1ccc(N2CCCC2)c(C(=O)NCc2ccccc2)c1", "activation": "-3.61% (inactive)"}, {"smiles": "COc1ccccc1C(c1nnnn1C(C)(C)C)N1CCN(Cc2ccccc2)CC1", "note": "(centres undefined)", "activation": "-7.69% (inactive)"}, {"smiles": "CCCC1(C(=O)OCC)NC(c2ccc(N(C)C)cc2)C2C(=O)N(c3ccc4c(c3)OCCO4)C(=O)C21", "note": "(centres undefined)", "activation": "-0.77% (inactive)"}, {"smiles": "N#Cc1c(C(F)(F)F)cc(-c2ccccc2)nc1SCC(=O)N1CCOCC1", "activation": "-6.15% (inactive)"}, {"smiles": "O=C(Cc1ncc(C(F)(F)F)cc1Cl)Nc1cccc(Br)c1", "activation": "-3.95% (inactive)"}, {"smiles": "Cc1ccc(C(=O)N2CCCC2)c(F)c1F", "activation": "-3.27% (inactive)"}, {"smiles": "CCC(C)NC(=O)c1c(N)n(/N=C/c2cccs2)c2nc3ccccc3nc12", "note": "(centres undefined)", "activation": "11.4% (inactive)"}, {"smiles": "CCc1ccc(NC(=O)CN2C(=O)CSC2=O)cc1", "activation": "-3.93% (inactive)"}, {"smiles": "Cc1sc(NC(=O)C2C3CCC(O3)C2C(=O)O)c(C(=O)OC(C)C)c1-c1ccc(Cl)cc1", "note": "(centres undefined)", "activation": "-9.04% (inactive)"}, {"smiles": "CSCc1cc(N(C)C)nc(SCc2ccc(Cl)cc2Cl)n1", "activation": "-6.28% (inactive)"}, {"smiles": "COc1ccc(-c2nc3ccccc3n2CCC(C)C)cc1OC", "activation": "-4.13% (inactive)"}, {"smiles": "CCn1c(=N)c(S(=O)(=O)c2ccc(F)cc2)cc2c(=O)n3ccccc3nc21", "activation": "34.3% (active)"}, {"smiles": "Cc1ccc(S(=O)(=O)/N=C(/Nc2ccccn2)c2ccc(Cl)cc2)cc1", "activation": "-4.9% (inactive)"}, {"smiles": "Cc1ccc(C2C(C#N)C(C#N)N3CCCN23)cc1", "note": "(centres undefined)", "activation": "-4.89% (inactive)"}, {"smiles": "Cc1nc(NC(=O)c2cccc(Cl)c2)sc1-c1csc(Nc2cccc(Cl)c2)n1", "activation": "-10.8% (inactive)"}, {"smiles": "CS(=O)(=O)Nc1ccc(C(=O)N2CCCC2)cc1", "activation": "-1.67% (inactive)"}, {"smiles": "CC(C)c1nc(N2CCOCC2)c(C#N)c2c1COC(C)(C)C2", "activation": "-3.4% (inactive)"}, {"smiles": "COc1ccccc1CCNC(=O)c1cnccn1", "activation": "-1.07% (inactive)"}, {"smiles": "COc1ccccc1Nc1ncnc2c1oc1ccccc12", "activation": "-9.1% (inactive)"}, {"smiles": "COc1ccc(CSc2nc(N3CCOCC3)c3c(c2C#N)CC(C)(C)OC3)cc1", "activation": "-4.98% (inactive)"}, {"smiles": "COc1cccc(-c2cc(C(=O)N/N=C/c3ccc(OC)c(COC(C)=O)c3)c3ccccc3n2)c1", "activation": "-4% (inactive)"}, {"smiles": "COc1ccc2c(c1OC)C(=O)N(c1ncn[nH]1)C2", "activation": "16.5% (active)"}, {"smiles": "COc1ccc(-n2nnnc2SCC(=O)Nc2ccccc2)cc1", "activation": "-5.85% (inactive)"}, {"smiles": "Cc1cc(C)c2nc(NC(=O)c3ccc4c(c3)OCO4)sc2c1", "activation": "-8.01% (inactive)"}, {"smiles": "Cc1ccc(-n2c(SCC(=O)Nc3ccc4c(c3)OCO4)nnc2-c2ccccn2)cc1", "activation": "-1.29% (inactive)"}, {"smiles": "CCCc1nc2sc3c(c2c(=O)n1NC(=O)CCCl)CCCC3", "activation": "-7.02% (inactive)"}, {"smiles": "O=C1Nc2ccc(Br)cc2/C1=N/N=C/C1=C(N2CCOCC2)C(=C\\c2ccccc2)/CC1", "activation": "-5.74% (inactive)"}, {"smiles": "Cc1ccccc1-c1nnc(SCC(=O)NCc2ccc3c(c2)OCO3)n1C", "activation": "-6.95% (inactive)"}, {"smiles": "C=C(C)Cn1c(N2CCCC2)nc2c1c(=O)[nH]c(=O)n2C", "activation": "19.6% (active)"}, {"smiles": "O=C(Nc1ccccc1)c1ccc2nsnc2c1", "activation": "-2.63% (inactive)"}, {"smiles": "CC(C)(C)OC(=O)c1c(N)n(CCCN2CCCC2=O)c2nc3ccccc3nc12", "activation": "0.36% (inactive)"}, {"smiles": "COc1ccc(N2CCN(C(=O)CCc3nc(-c4ccc(C)cc4)no3)CC2)cc1", "activation": "-1.72% (inactive)"}, {"smiles": "COc1ccc(Cc2nnc(SCC(=O)c3cccc([N+](=O)[O-])c3)n2C)cc1", "activation": "-3.41% (inactive)"}, {"smiles": "Cc1nc(C)c(C(=O)N(c2ccc(C)c(C)c2)C(C(=O)NCc2ccco2)c2ccccc2)s1", "note": "(centres undefined)", "activation": "-5.57% (inactive)"}, {"smiles": "O=C(O)[C@@H]1CCCN1c1ncnc2sc3c(c12)CCC3", "activation": "-0.47% (inactive)"}, {"smiles": "C/C(=N\\NS(=O)(=O)c1cccc([N+](=O)[O-])c1)c1cc2ccccc2o1", "activation": "-4.08% (inactive)"}, {"smiles": "O=C(c1cc2c(s1)CCC2)N1CCN(c2ccccc2)CC1", "activation": "-4.17% (inactive)"}, {"smiles": "CC12CN3CC(C)(CN(C1)C3c1ccc(Cl)cc1Cl)C2=O", "note": "(centres undefined)", "activation": "-3.81% (inactive)"}, {"smiles": "O=C(NCCc1ccccc1)c1ccc(NC2=NC3CS(=O)(=O)CC3S2)cc1", "note": "(centres undefined)", "activation": "0.04% (inactive)"}, {"smiles": "N#Cc1ccc(-c2ccc(Cl)cc2)nc1Oc1ccc(F)cc1", "activation": "-3.88% (inactive)"}, {"smiles": "Cc1nnc(SCC(=O)Nc2ncc3c(n2)CC(C)(C)CC3=O)s1", "activation": "-4.47% (inactive)"}, {"smiles": "CC(C)(C)c1ccc(OC2=CS(=O)(=O)c3ccccc32)cc1", "activation": "-6.02% (inactive)"}, {"smiles": "Cc1ccc(/C=N/NC(=O)C2=NNC(c3ccccc3)(c3ccccc3)C2)c(O)c1", "activation": "2.35% (inactive)"}, {"smiles": "Cc1c(Nc2nc3ccccc3nc2NS(=O)(=O)c2cccs2)c(=O)n(-c2ccccc2)n1C", "activation": "-4.46% (inactive)"}, {"smiles": "CNC(=O)CN1C(=O)c2ccccc2S1(=O)=O", "activation": "-1.63% (inactive)"}, {"smiles": "Cc1nn(C)cc1C(=O)NNC(=S)Nc1ccc(Cl)cc1", "activation": "-6.95% (inactive)"}, {"smiles": "O=C(O)c1ccccc1-c1ccccc1C(=O)Nc1cccc2ccccc12", "activation": "-6.33% (inactive)"}, {"smiles": "COc1cc2c(cc1OC)C(C(=O)NCc1ccco1)C1c3ccccc3CCN1C2=O", "note": "(centres undefined)", "activation": "-4.83% (inactive)"}, {"smiles": "CCOc1c(Cl)cc(/C=N/O)cc1OC", "activation": "-3.93% (inactive)"}, {"smiles": "CCCNC(=O)c1c(N)n(-c2ccc(S(N)(=O)=O)cc2)c2nc3ccccc3nc12", "activation": "25.6% (active)"}, {"smiles": "CCn1c(SCC(=O)c2ccc3ccccc3c2)nnc1-c1cccs1", "activation": "-3.98% (inactive)"}, {"smiles": "O=C1CCCC(O)=C1C=NCCc1ccccc1", "activation": "84.1% (active)"}, {"smiles": "Cc1sc2nc(SCC(N)=O)n(C)c(=O)c2c1C", "activation": "-6.32% (inactive)"}, {"smiles": "Cc1cccc(C)c1NC1=NC(=S)N(c2ccc(N(C)C)cc2)C1(C)C", "activation": "-9.2% (inactive)"}, {"smiles": "COc1ccc(C2C(C(C)=O)=C(O)C(=O)N2c2nccs2)cc1", "note": "(centres undefined)", "activation": "-0.54% (inactive)"}, {"smiles": "O=S(=O)(NCC1OCCc2ccccc21)c1ccccc1", "note": "(centres undefined)", "activation": "0.09% (inactive)"}, {"smiles": "Cn1cnc([N+](=O)[O-])c1Nc1ccccc1O", "activation": "-3.11% (inactive)"}, {"smiles": "CO/N=C/c1ccc(N2CCN(C(=O)c3cccc(Cl)c3)CC2)c([N+](=O)[O-])c1", "activation": "-3.08% (inactive)"}, {"smiles": "CCCCNC(=O)C1CCCN(S(=O)(=O)c2ccc(S(=O)(=O)NCC(C)C)cc2)C1", "note": "(centres undefined)", "activation": "-2.41% (inactive)"}, {"smiles": "CN1C(=O)C(CC(N)=O)N(NC(=O)c2ccc(Cl)cc2)C1=S", "note": "(centres undefined)", "activation": "-7.47% (inactive)"}, {"smiles": "Cc1noc(C)c1CSCC(=O)Nc1nc2ccc(Oc3ccccc3)cc2s1", "activation": "-9.84% (inactive)"}, {"smiles": "CCOC(=O)c1nnn(-c2nonc2-n2cccc2)c1CN1CCOCC1", "activation": "-2.91% (inactive)"}, {"smiles": "CN(C)CCNC(=O)Nc1cccc(Cl)c1Cl", "activation": "-3.84% (inactive)"}, {"smiles": "COCCOC(=O)C1=C(C)Nc2nc(C)nn2C1c1ccccc1", "note": "(centres undefined)", "activation": "0.76% (inactive)"}, {"smiles": "CNc1nc(SC)nc(N(C#N)CC(=O)OC)n1", "activation": "-6.48% (inactive)"}, {"smiles": "O=C(O)c1cc2ccccc2c(=O)s1", "activation": "-6.32% (inactive)"}, {"smiles": "C=CCn1c2ccccc2c2nnc(SC(CC)C(=O)Nc3nc(C)c(C(=O)OCC)s3)nc21", "note": "(centres undefined)", "activation": "21.9% (active)"}, {"smiles": "O=C(Nc1ccn(Cc2ccccc2F)n1)c1ccc(COc2ccc(Cl)cc2Cl)o1", "activation": "-5.78% (inactive)"}, {"smiles": "Cc1ccc(N2CCN(C3=NC(=O)/C(=C\\c4cccs4)S3)CC2)cc1", "activation": "-8.97% (inactive)"}, {"smiles": "COc1ccc(N(CCC#N)S(=O)(=O)c2ccc(Cl)cc2)cc1", "activation": "-1.5% (inactive)"}, {"smiles": "COc1ccc(-c2nnc(SCc3cccnc3)o2)cc1", "activation": "-3.86% (inactive)"}, {"smiles": "O=C(/C=C/c1ccc(Cl)cc1Cl)NCc1ccco1", "activation": "-1.23% (inactive)"}, {"smiles": "O=C(/C=C/c1cccs1)c1cc(Cl)ccc1OC(=O)N1CCOCC1", "activation": "-8.27% (inactive)"}, {"smiles": "Cc1ccc(-n2ccc(=O)c(C(=O)O)n2)cc1", "activation": "-0.77% (inactive)"}, {"smiles": "CCc1nc(Nc2ccc3nccnc3c2)c2oc3ccccc3c2n1", "activation": "46.5% (active)"}, {"smiles": "COc1ccc2c(c1OC)C(=O)c1ccccc1C2=O", "activation": "-4.98% (inactive)"}, {"smiles": "c1ccc2c(-c3nn4nnnc4c4ccccc34)cccc2c1", "activation": "-3.13% (inactive)"}, {"smiles": "O=C(NCc1ccc(Cl)cc1)c1cc(=O)nc2sc(-c3ccccc3)nn12", "activation": "-3.55% (inactive)"}, {"smiles": "COCCNC(=O)Cn1cc(C(=O)c2cccs2)c2ccccc21", "activation": "-4.41% (inactive)"}]}]}
